# In the library only some 0.47% were active in any assay of this set; here they are far more common.
# Y pestis TopoI = inhibitors of Yersinia pestis topoisomerase I; Y. pestis Topo-I cleavage product accumulation, plate reader; activity, % at 10 µM; 360,000 tested, 0.064% active; in the data active means activity above about 50%, passing the limit was not always enough; inconclusive means no clear call, values can overlap the other calls
# FadD28 binding = blocks FadD28 binding to the bisubstrate probe; fluorescence polarization; inhibition, % at 12.5 µM; 360,000 tested, 0.22% active; in the data active means inhibition above about 8.5%, passing the limit was not always enough; inconclusive means no clear call, values can overlap the other calls
# Mtb BioA inh = blocks M. tuberculosis BioA enzyme activity | inhibition, % at 9.99 µM | purified M. tuberculosis BioA enzyme, plate reader | 360,000 tested, 0.096% active; in the data active means inhibition above about 40%; inconclusive means no clear call, values can overlap the other calls
# TcdB inh = inhibitors of Clostridioides difficile toxin B glycohydrolase | inhibition, % at 9.99 µM | 350,000 tested, 0.24% active | TcdB glycohydrolase enzymatic assay, plate reader | AID 652162; in the data active means inhibition above about 10%
# Numbers without * were called inactive; i = inactive; ? = inconclusive; · = no result given.
SMILES,Y pestis TopoI,FadD28 binding,Mtb BioA inh,TcdB inh
Cc1nn(CCc2nn[nH]n2)c2nc(-c3ccc(C4CCCCC4)cc3)cc(C(F)(F)F)c12,-2,14*,·,0
CCCCCCCCCCCCCCCCCCNc1ccn(C2OC(COP(=O)(O)OCC3OC(n4cc(F)c(=O)[nH]c4=O)CC3O)C(O)C2O)c(=O)n1 (configuration not stated),28,53*,·,1
Cc1cc(O)cc(=O)n1CCc1ccccc1,0,1,-3,2
Cc1cc(N)n(-c2ccc(Oc3ccccc3)c(S(=O)(=O)O)c2)n1,10,14*,·,-1
CCOc1ccc(-n2nnnc2-c2nc3ccccc3s2)cc1,-1,-3,·,·
CCOC(=O)c1cccc(NC(=S)NC(=O)c2cccnc2)c1,9,-3,3,1
O=C(O)c1[nH]c2ccccc2c1C(c1cc(Br)ccc1O)c1c(C(=O)O)[nH]c2ccccc12,-7,35*,1,1
COc1ccc(CNC(=O)c2ccc(Cl)c(S(=O)(=O)N3CCCCCC3)c2)cc1,17,8.7*,-1,0
CC1=C(C(=O)OCC2CCCO2)C(c2coc3ccccc3c2=O)C2=C(CCCC2=O)N1 (configuration not stated),2,0,·,13*
CCn1cc(C(=O)O)c(=O)c2cc(F)c(N3CCN(C(=S)NC(=O)c4ccccc4Br)CC3)cc21,7,-2,1,10*
CC(=O)Nc1ccc(/C=N\NC(=O)CNS(=O)(=O)c2ccc([N+](=O)[O-])cc2)cc1,-12,9.3*,0,1
O=C1C2=C(C(c3ccccc3)=NCCN2)C(c2cccc([N+](=O)[O-])c2)N1c1ccccc1 (configuration not stated),-13,-2,0,-2
COc1ccc(NS(=O)CCCc2ccccc2)cc1 (configuration not stated),·,1,2,11*
C=CCOC(=O)C1=C(C)N=c2s/c(=C3\C(=O)N(CC(=O)O)c4ccccc43)c(=O)n2C1c1ccc(OC)cc1 (configuration not stated),7,6,-2,2
CCN(CC)c1ccc(/C=C2\C(=O)c3ccc(C(=O)O)cc3C2=O)cc1,-4,25*,·,·
CC(=O)c1ccc2c(c1)C1C=CCC1C(C(=O)O)N2 (configuration not stated),-13,40*,·,1
Cc1c(OCC(=O)NCc2ccccn2)ccc2c3c(c(=O)oc12)CCCC3,5,-1,-2,1
C=C(C)CNC(=S)N/N=C/c1ccc([N+](=O)[O-])cc1,2,-1,·,2
CC1CCN(c2nncc3ccccc23)CC1,3,1,1,-1
O=C(c1ccncc1)N1CC[C@@H]2[C@@H](CO)Nc3ccc(-c4ccccc4)cc3[C@@H]21,·,·,10,8
CN(C[C@H](Cc1ccccc1)N(C[C@H](Cc1cccc2ccccc12)N(CCc1ccccc1)N=O)N=O)N=O,16,-2,0,1
CCc1cccc2c(C(=O)Cn3nnc(-c4ccc(OC)c(OC)c4)n3)c[nH]c12,19,73*,-1,·
COc1cccc(/C=C/C(=O)OCC(=O)c2c[nH]c3ccccc23)c1,-6,-1,-3,1
O=C(NCCC1=CCCCC1)c1ccc(Cl)c(S(=O)(=O)N2CCOCC2)c1,6,1,-2,·
Cc1ccc(S(=O)(=O)N2[C@@H](c3cccc(Cl)c3)C(C(=O)O)=CC[C@H]2c2cccc(Cl)c2)cc1,20,14*,3,0
SMILES,Y pestis TopoI,FadD28 binding,Mtb BioA inh,TcdB inh
CCCNC(=O)N(C)C[C@@H]1Oc2cc(Br)ccc2S(=O)(=O)N([C@@H](C)CO)C[C@H]1C,4,2,0,-1
Cc1ccc(-n2c(SCC(=O)O)nc3c(sc(=S)n3-c3ccc(C)c(C)c3)c2=O)cc1,0,0,-2,30*
O=C(Nc1ccc(N2CCOCC2)c(Cl)c1)c1ccc(F)cc1,3,-3,4,17*
CN1CCN(C(=O)CCCN2C(=O)/C(=C/c3ccccc3)SC2=S)CC1,24,0,1,0
Cc1nc(C)c(-c2csc(Nc3ccc(O)c(C(=O)O)c3)n2)s1,3,17*,3,4
CC(=O)Nc1ccc(S(=O)(=O)Nc2nc3ccccc3nc2Nc2ccc(O)c(C(=O)O)c2)cc1,-3,13*,-14,2
COc1cc(OC)c(OC)cc1/C=C/c1ccnc2ccccc12,31,-2,·,19*
O=C(NCC(O)COc1ccc([N+](=O)[O-])cc1)c1ccccc1 (configuration not stated),-1,-3,8,-1
COCC(=O)N1CC[C@@H]2[C@H]1c1cc(-c3cccc(OC)c3)ccc1N(C)[C@H]2CO,·,·,·,13*
CCC(=O)N1CC[C@@H]2[C@H]1c1cc(-c3ccc(F)cc3)ccc1N(C)[C@H]2CO,·,·,·,9
O=C(NCc1ccc(F)cc1)C(Cc1ccccc1)NS(=O)(=O)c1cccs1 (configuration not stated),6,25*,-1,2
Fc1ccccc1-c1nc(NCC2CC2)nc2ccsc12,5,-4,-1,2
O=C(O)c1ccc(O)c(O)c1,-6,-1,-1,-21
COC(=O)/C=C/c1ccccc1S(=O)(=O)N(Cc1ccccc1)Cc1ccco1,57*,-2,-5,·
CCCCNC(=O)C1CCN(S(=O)(=O)c2c(C)noc2/C=C\c2ccc(OC)cc2)CC1,20,0,-5,85*
Cc1ccc(NC(=O)Nc2sc(=S)n(C)c2C)cc1,-10,11*,0,·
COc1cc(C2C(C(=O)c3cc4ccccc4o3)=C(O)C(=O)N2CCN2CCOCC2)ccc1OCCC(C)C (configuration not stated),7,·,0,1
N#Cc1ccc(C(=O)N/N=C/c2cn(CC(=O)O)c3ccccc23)c(F)c1,-3,-2,·,12*
Cc1cc(C)c2nc(Cl)c(C3NC(=O)c4ccccc4N3)cc2c1 (configuration not stated),-1,-3,·,-1
Cc1cccc(NC(=O)CN2C(=O)N/C(=C/c3cc(C)n(-c4ccncc4)c3C)C2=O)c1,5,11*,0,1
O=c1cc[nH]c2c1ccc1c(=O)cc[nH]c12,-9,-2,·,-18
COc1ccc(C(=O)Oc2ccc(/C=N/Nc3ccc(Cl)c(C(=O)O)c3)cc2OC)cc1,2,9.5*,5,-2
Cc1cc(S(=O)(=O)NCC(c2ccc3c(c2)OCO3)N2CCOCC2)ccc1F (configuration not stated),24,0,1,1
CC(=O)c1ccc(NC(=O)Cc2ccsc2)cc1,2,-2,2,0
Cc1ccc(C(=O)NCCSc2ccccc2)cc1S(=O)(=O)Nc1ccccc1,-1,-1,2,·
SMILES,Y pestis TopoI,FadD28 binding,Mtb BioA inh,TcdB inh
O=C(COC(=O)c1ccccn1)Nc1ccccc1OC(F)F,-11,-4,·,-2
COCCCNc1c2c3c(cccc3[nH]c1=O)C(=O)c1ccccc1-2,5,58*,i,-6
N#C[C@H]1[C@@H](c2ccccc2-c2ccc(F)cc2)[C@@H](CO)N1C(=O)Cc1cccnc1,·,·,·,1
CCOc1ccc2nc3cc(N=Nc4ccc(N)nc4N)ccc3c(N)c2c1,-58,25*,·,·
Nc1cc(-c2nn[nH]n2)ccc1F,-3,2,0,·
CCNC(=O)C[C@@H]1CC[C@@H]2[C@H](COc3ccc(NC(C)=O)cc3C(=O)N2C)O1,·,·,0,9

# High-throughput results deposited in PubChem by Broad Institute.
